Laboratory results taken from PubChem BioAssay AID1159580 (chemical genetic matrix, 2015).
Hit rate of the full screen: of about 5,500 compounds, about 2,000 (36%) were called active. Roughly 18% stayed inconclusive and do not appear here. Cut-off read from the data, not from the text of the source: active = normalized growth mostly below about 0.91 (no sharp cut-off); inconclusive = no clear call, values can overlap the other calls; inactive = mostly above about 0.92. Some of the results follow.

Assay: chemical genetic growth profiling, strain panel (AID 1159580);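 note: tested at 20 µM; growth read once vehicle control cultures reached saturation at 30 °C; 1 = growth at the plate median or of vehicle wells; lower values mean less growth of the strain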
Settings: S. cerevisiae deletion strains, growth OD
[1] = locus YAR019C, strain CDC15, hits give low values
[2] = locus YBL105C, strain PKC1, hits give low values
[3] = locus YBR135W, strain CKS1, hits give low values
[4] = locus YBR136W, strain MEC1, hits give low values
[5] = locus YBR160W, strain CDC28, hits give low values
[6] = locus YDL017W, strain CDC7, hits give low values
[7] = locus YDL028C, strain MPS1, hits give low values
[8] = locus YDL101C, strain DUN1, hits give low values
[9] = locus YDL108W, strain KIN28, hits give low values
[10] = locus YDL132W, strain cdc53, hits give low values
[11] = locus YDL214C, strain PRR2, hits give low values
[12] = locus YDR052C, strain DBF4, hits give low values
[13] = locus YDR054C, strain cdc34, hits give low values
[14] = locus YDR226W, strain ADK1, hits give low values
[15] = locus YDR477W, strain SNF1, hits give low values
[16] = locus YER123W, strain YCK3, hits give low values
[17] = locus YER133W, strain GLC7, hits give low values
[18] = locus YFL009W, strain cdc4, hits give low values
[19] = locus YFL029C, strain CAK1, hits give low values
[20] = locus YFR003C, strain YPI1, hits give low values
[21] = locus YFR019W, strain FAB1, hits give low values
[22] = locus YFR028C, strain CDC14, hits give low values
[23] = locus YGR040W, strain KSS1, hits give low values
[24] = locus YGR052W, strain FMP48, hits give low values
[25] = locus YGR092W, strain DBF2, hits give low values
[26] = locus YHR030C, strain SLT2, hits give low values
[27] = locus YHR079C, strain IRE1, hits give low values
[28] = locus YHR082C, strain KSP1, hits give low values
[29] = locus YHR205W, strain SCH9, hits give low values
[30] = locus YIL147C, strain SLN1, hits give low values
[31] = locus YJL095W, strain BCK1, hits give low values
[32] = locus YJL128C, strain PBS2, hits give low values
[33] = locus YJL157C, strain FAR1, hits give low values
[34] = locus YJR016C, strain ILV3, hits give low values
[35] = locus YJR066W, strain TOR1 (second series), hits give low values
[36] = locus YJR066W, strain TOR1, hits give low values
[37] = locus YKL048C, strain ELM1, hits give low values
[38] = locus YKL067W, strain YNK1, hits give low values
[39] = locus YKL101W, strain HSL1, hits give low values
[40] = locus YKL193C, strain SDS22, hits give low values
[41] = locus YKL203C, strain TOR2, hits give low values
[42] = locus YLR113W, strain HOG1, hits give low values
[43] = locus YLR133W, strain CKI1, hits give low values
[44] = locus YLR403W, strain SFP1, hits give low values
[45] = locus YML070W, strain DAK1, hits give low values
[46] = locus YMR001C, strain CDC5, hits give low values
[47] = locus YMR205C, strain PFK2 (second series), hits give low values
[48] = locus YMR277W, strain FCP1, hits give low values
[49] = locus YNL006W, strain LST8, hits give low values
[50] = locus YNL020C, strain ARK1, hits give low values
[51] = locus YNL161W, strain CBK1, hits give low values
[52] = locus YNL183C, strain NPR1, hits give low values
[53] = locus YNL207W, strain RIO2, hits give low values
[54] = locus YNL222W, strain SSU72, hits give low values
[55] = locus YNL307C, strain MCK1 (second series), hits give low values
[56] = locus YOL078W, strain AVO1, hits give low values
[57] = locus YOL136C, strain PFK27, hits give low values
[58] = locus YOR061W, strain CKA2, hits give low values
[59] = locus YOR119C, strain RIO1, hits give low values
[60] = locus YOR231W, strain MKK1, hits give low values
[61] = locus YOR329C, strain SCD5, hits give low values
[62] = locus YPL031C, strain PHO85, hits give low values
[63] = locus YPL153C, strain RAD53, hits give low values
[64] = locus YPL204W, strain HRR25, hits give low values
[65] = locus YPL209C, strain IPL1, hits give low values
[66] = locus YPL256C, strain CLN2, hits give low values
[67] = locus YPR025C, strain CCL1, hits give low values
[68] = locus YPR106W, strain ISR1, hits give low values
[69] = locus YPR111W, strain DBF20, hits give low values
[70] = strain NNK1, hits give low values
[71] = strain TSCII, hits give low values

Measured: normalized growth

C/C(=N/Nc1nc(C(C)(C)C)cs1)c1ccc(Cl)c(Cl)c1
inactive: [1] 0.986 | [2] 0.983 | [3] 0.994 | [4] 0.99 | [5] 0.987 | [6] 0.981 | [7] 0.996 | [8] 0.981 | [9] 0.994 | [10] 0.99 | [11] 0.919 | [12] 0.977 | [13] 0.978 | [14] 0.973 | [15] 0.944 | [16] 0.844 | [17] 0.943 | [18] 0.987 | [19] 0.981 | [20] 0.985 | [21] 0.91 | [22] 0.994 | [23] 0.945 | [24] 0.932 | [25] 0.923 | [27] 0.759 | [28] 0.965 | [29] 0.953 | [30] 0.993 | [31] 0.839 | [32] 0.954 | [33] 0.889 | [34] 0.993 | [35] 0.835 | [36] 0.891 | [37] 0.97 | [38] 0.949 | [39] 0.98 | [40] 0.991 | [41] 0.969 | [43] 0.933 | [44] 0.908 | [45] 0.916 | [46] 0.983 | [47] 0.97 | [48] 0.986 | [49] 0.986 | [50] 0.917 | [51] 0.99 | [52] 0.92 | [53] 0.976 | [54] 0.987 | [55] 0.899 | [56] 0.989 | [57] 0.871 | [58] 0.943 | [59] 1 | [60] 0.792 | [61] 0.981 | [62] 0.903 | [63] 0.932 | [64] 0.899 | [65] 0.987 | [67] 0.992 | [68] 0.983 | [69] 0.974 | [70] 0.974 | [71] 0.989
active: [26] 0.753 | [42] 0.803 | [66] 0.757

CC(C)(C)c1csc(NC(=O)c2ccc(Cl)cc2Cl)n1
inactive: [1] 0.974 | [2] 0.976 | [3] 0.981 | [4] 0.971 | [5] 0.983 | [6] 0.973 | [7] 0.978 | [8] 0.962 | [9] 0.98 | [10] 0.978 | [11] 0.919 | [12] 0.991 | [13] 0.961 | [14] 0.97 | [15] 0.963 | [16] 0.95 | [17] 0.94 | [18] 0.966 | [19] 0.973 | [20] 0.964 | [21] 0.972 | [22] 0.975 | [23] 0.954 | [24] 0.938 | [25] 0.93 | [26] 0.867 | [27] 0.819 | [28] 0.98 | [29] 0.805 | [30] 0.973 | [31] 0.785 | [32] 0.864 | [33] 0.964 | [34] 0.978 | [35] 0.976 | [36] 0.993 | [37] 0.938 | [38] 0.939 | [39] 0.901 | [40] 0.958 | [41] 1.01 | [43] 0.968 | [44] 0.913 | [45] 0.9 | [46] 0.972 | [47] 0.931 | [48] 0.97 | [49] 0.98 | [50] 0.943 | [51] 0.974 | [52] 0.953 | [53] 0.967 | [54] 0.961 | [55] 0.91 | [56] 0.969 | [57] 0.917 | [58] 0.956 | [59] 1.01 | [60] 0.898 | [61] 0.975 | [62] 0.948 | [63] 0.946 | [64] 0.966 | [65] 0.982 | [67] 0.977 | [68] 0.958 | [69] 0.946 | [70] 0.938 | [71] 0.972
active: [42] 0.716 | [66] 0.843

CC(C)(C)c1csc(NNC(=O)c2ccc(Cl)cc2)n1
active: [42] 0.756 | [66] 0.769
inactive: [1] 0.978 | [2] 0.979 | [3] 0.954 | [4] 0.981 | [5] 0.966 | [6] 0.978 | [7] 0.98 | [8] 0.968 | [9] 0.974 | [10] 0.968 | [11] 0.884 | [12] 0.984 | [13] 0.958 | [14] 0.975 | [15] 0.925 | [16] 0.795 | [17] 0.913 | [18] 0.966 | [19] 0.963 | [20] 0.982 | [21] 0.92 | [22] 0.96 | [23] 0.883 | [24] 0.923 | [25] 0.871 | [27] 0.891 | [28] 0.911 | [29] 0.882 | [30] 0.984 | [31] 0.863 | [32] 0.921 | [33] 0.885 | [34] 0.964 | [35] 0.946 | [36] 0.904 | [37] 0.892 | [38] 0.885 | [39] 0.829 | [40] 0.967 | [41] 0.958 | [43] 0.872 | [44] 0.861 | [45] 0.814 | [46] 0.974 | [47] 0.872 | [48] 0.975 | [49] 0.982 | [50] 0.884 | [51] 0.969 | [52] 0.837 | [53] 0.96 | [54] 0.963 | [55] 0.899 | [56] 0.962 | [57] 0.868 | [58] 0.899 | [59] 0.967 | [60] 0.812 | [61] 0.97 | [62] 0.912 | [63] 0.895 | [64] 0.914 | [65] 0.966 | [67] 0.964 | [68] 0.954 | [69] 0.949 | [70] 0.957 | [71] 0.969
